# Source: PubChem BioAssay AID686978 (National Center for Advancing Translational Sciences (NCATS), 2013)
# The whole screen tested about 420,000 compounds, of which about 64,000 (15%) were called active. About 27% were inconclusive and are not listed. These entries were drawn from the full list. Values without a mark were called inactive. The call rests on the fitted dose curve; in most records, active means well fitted inhibition curve with a large enough effect; inconclusive means small, poorly fitted or top-dose-only effect; inactive means flat fitted curve, though single readings scatter.
# Assay: qHTS for Inhibitors of human tyrosyl-DNA phosphodiesterase 1 (TDP1): qHTS in cells in absence of CPT; further: nearly all actives have a fitted effect of over 55% in size
# Conditions: DT40 Tdp1-/- hTDP1 cells, no CPT, ATP luminescence, 48 h; activity change, negative = growth inhibition: at 46.2 µM (top of the series)
# Procedure, shortened: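 Chicken DT40 Tdp1-/- cells stably complemented with human TDP1 were seeded at 400 cells/well with DMSO in place of 20 nM camptothecin. After compound pinning, cells grew at least 48 hr at 37 °C; viability read by CellTiter-Glo luminescence.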
# On the % scale 0 is the no-effect control and ±100 the full control effect; potency means the concentration at half of the fitted maximal effect.
Compound,Potency,"activity change, negative = growth inhibition"
O=Cc1c(Nc2ccccc2Cl)nc2ccccn2c1=O,–,-16.3%
CCOCCc1nn2c(=O)cc(CSCC(=O)Nc3cccc(C)c3C)nc2s1,–,-7.26%
CCC(=O)N1CCc2cc(S(=O)(=O)NC(Cc3ccccc3)C(=O)NCc3ccc(C)cc3)ccc21 (configuration not stated),–,1.68%
O=C1C(c2[nH]c3ccccc3c2O)=Nc2ccccc21,–,-16.4%
CC(=O)Oc1cccc(N2C(=O)CC(Nc3ccc(N4CCOCC4)cc3)C2=O)c1 (configuration not stated),–,2.95%
Cc1c(C(=O)NCCCc2ccccc2)cccc1[N+](=O)[O-],–,-11.1%
O=C(Nc1ccccc1)c1ccc2c(c1)OCCCO2,–,-2.63%
O=C(O)CCCCC(=O)O,–,-2.12%
CC1(C)CC(=O)C(C=NCCC2=CCCCC2)=C(O)C1,–,-10.8%
CCOCCCNC(=O)c1cc2c(=O)n3ccccc3nc2s1,–,4.13%
Cc1nc(N2CCCC2C(=O)O)c2oc3ccccc3c2n1 (configuration not stated),–,1.8%
COc1ccc(OC)c(NC(=O)/C=C/c2ccc(C)o2)c1,–,-22.9%
CC(Oc1cccc(Cl)c1)C(=O)Nc1ccc(S(=O)(=O)Nc2ncccn2)cc1 (configuration not stated),–,-0.0684%
Cc1cccc(COc2ccccc2/C=N/Nc2ccc([N+](=O)[O-])cc2)c1,20.6 µM (active),–
O=C(CN1C(=O)c2cccc3cccc(c23)C1=O)N1CCCCC1,–,-23.4%
COc1ccc(C(=O)CSc2c(C(C)C)cnc3c2c(=O)n(C)c(=O)n3C)cc1,13 µM (active),–
O=C(NC1CCCC1)C(=O)c1c[nH]c2ccccc12,–,2.79%
CS(=O)(=O)Nc1ccc(C(=O)N2CCCC2)cc1,inactive,–
Cc1ccccc1NC(=O)N1CCCC1C(=O)NCc1ccccc1 (configuration not stated),–,22.4%
CN1/C(=C\C(=O)c2cccnc2Cl)C(C)(C)c2ccccc21,16.4 µM (active),–
COc1ccc(/C=N/n2nnnc2N)cc1OC,–,-7.02%
CCCCCCCNc1ccc(/C=C/c2ccnc3ccccc23)cc1,10 µM (active),–
COc1cc(NS(=O)(=O)c2ccc(NC(=S)NC(=O)c3ccc(Br)cc3)cc2)ncn1,–,-27.4%
CCC(=O)N1CCC(C(N)=O)(N2CCCCC2)CC1,–,-3.17%
CCOC(=O)c1c(NC(=O)CSc2cn(CCNC(=O)c3cccc(C(F)(F)F)c3)c3ccccc23)sc2c1CCC2,–,-3.22%
Cc1ccccc1NC(=O)NCc1ccco1,–,8.72%

Compound,Potency,"activity change, negative = growth inhibition"
CCN(CC)CCNC(=O)c1ccc(NC(=O)c2cc(-c3ccncc3)nc3ccccc23)cc1,23.1 µM (active),–
O=C(COC(=O)c1cc(=O)[nH]c2ccccc12)NCc1cccc(Cl)c1,–,-0.601%
O=C(CC1(O)C(=O)N(CN2CCOCC2)c2ccccc21)c1ccccc1 (configuration not stated),–,-27.9%
COc1ccccc1CNC(=O)COc1ccc(C)nc1[N+](=O)[O-],–,0.843%
CC(C)C12CN3CC(C(C)C)(CN(C1)C3c1ccc(OCc3ccccc3)cc1)C2=O (configuration not stated),–,1.91%
CCCNC(=S)NC1CC2CCCC(C1)N2CC(C)C (configuration not stated),–,-5.2%
CC1(C)O[C@H]2CC(=O)OCC23[C@H]2CC[C@@]4(C)[C@H](c5ccoc5)OC(=O)[C@H]5O[C@]54[C@]2(C)C(=O)C[C@@H]13 (some centres not stated),–,-0.653%
COc1ccccc1-c1nc(SC)n[nH]1,–,20.7%
Cc1c(C(=O)NNC(=O)c2ccncc2)oc2ccccc12,–,-22.1%
O=C(NNC(=O)c1ccc(Cl)cc1Cl)c1cccs1,–,-6.88%
CCOc1ccc(S(=O)(=O)N(CC(=O)NCCSCc2ccc(C)cc2)c2ccccc2)cc1,–,-14.4%
Cc1cc(NC(=O)CSCc2ccccc2C)no1,–,5.45%
CCC(Sc1nc2n[nH]c(C)c2c(=N)n1-c1ccccc1Cl)C(=O)N(CC)CC (configuration not stated),16.4 µM (active),–
O=C(c1cnc(Cl)c(Cl)c1)N1CCN(S(=O)(=O)c2ccc(F)cc2)CC1,–,-27.7%
COc1cccc(NC(=O)CSc2nnc(C3CCCCC3)n2N)c1,–,-3.98%
O=C(O)C1OC(C(=O)O)C2C1C(F)(F)C2(F)F (configuration not stated),–,0.936%
O=C(OCC(=O)N1CCCC1=O)c1cc(S(=O)(=O)N2CCOCC2)ccc1Cl,–,-4.83%
CC(=O)N1CCN(C(=O)c2cccc(S(=O)(=O)Nc3ccc(C)cc3)c2)CC1,–,-4.18%
CS(=O)(=O)N(CC(=O)NCc1ccco1)c1ccc2c(c1)OCO2,–,-0.836%
Cc1ccc(OCCCC(=O)Nc2ccc(S(=O)(=O)Nc3cc(C)nc(C)n3)cc2)cc1,–,-6%
Cc1cc(NC(=O)c2cc3ccccc3o2)no1,inactive,–
C=CCn1c(-c2sc(-c3ccccc3)nc2C)n[nH]c1=S,23.1 µM (active),–
COc1cccc(-c2cc3nc(NCc4ccccc4OC)n(C)c(=O)c3s2)c1,20.6 µM (active),–
Nc1ncnc2c1ncn2C1CC(O)C(CO)O1 (configuration not stated),4.61 µM (active),–
C/C(=N\c1nc2ccccc2n1C)c1cc(Cl)ccc1O,–,-18.9%
COc1ccc(-c2cn3c(n2)sc2cc(C(=O)Nc4ccccc4F)ccc23)cc1,3.66 µM (active),–

Compound,Potency,"activity change, negative = growth inhibition"
Cn1c(CCNS(=O)(=O)c2ccc(F)cc2)nnc1SCc1cccnc1,–,-12.9%
COc1cccc(N2C(=O)C3CCCN3C2c2ccc(F)cc2)c1 (configuration not stated),–,-16.8%
Cc1ccc(-c2cc(N)on2)cc1,–,-6.95%
O=C1/C(=C\c2cccnc2)CN(Cc2ccccc2)C/C1=C\c1cccnc1,1.64 µM (active),–
Cc1ccc2nc3n(c(=O)c2c1)CCC3,–,-1.96%
Cc1cc(Oc2ccc(Cl)cc2)nc(SCC(=O)c2ccccc2)n1,23.1 µM (active),–
N#C[C@]1(S(=O)(=O)c2ccccc2)C[C@@H]2ON=C(c3cccc(Br)c3)[C@@H]2C1,6.51 µM (active),–
CN1CCN(C(=O)/C(=C\c2cccs2)NC(=O)c2cccs2)CC1,–,-7.36%
COc1ccccc1N1CCN(CC(=O)NCCc2ccc(S(N)(=O)=O)cc2)CC1,–,-1.08%
Cc1cccc(C2c3c(n(C)c(=O)n(C)c3=O)N=C3c4ccccc4C(=O)C32)c1 (configuration not stated),–,-57.1%
COc1ccc(CNC(=O)C2CCN(C(=O)c3ccccc3)CC2)cc1,–,11.3%
COC(=O)c1ccc(COC(=O)c2c(C)nn(Cc3ccccc3Cl)c2Cl)o1,–,-4.36%
CCn1cc(CN2CCC(C(=O)Nc3cccc(-c4cccc(Cl)c4)c3)CC2)c(C)n1,4.61 µM (active),–
CCOc1ccc(NC(=O)Cn2c(=O)n(CCCC(=O)NCc3ccc4c(c3)OCO4)c(=O)c3ccccc32)cc1,–,1.6%
Cc1ccc(/C=N/NC(=O)c2sccc2OCc2ccc(F)cc2)cc1,18.4 µM (active),–
Cn1c(=N)n(CC(O)c2ccccc2)c2ccccc21 (configuration not stated),–,-21.3%
CC(C)Cc1nnc(N)s1,–,-14.3%
C[C@@H](NC(=O)[C@@H]1Cc2ccccc2CN1)C(=O)NC1CCCC1,–,4.68%
CC(NC(=O)COc1ccc(-c2ccccc2)cc1)C1CCCO1 (configuration not stated),11.6 µM (active),–
Cc1c(Cl)cccc1NC(=O)[C@@]1(CC(=O)O)CC(/C=C/c2ccccc2)=NO1,–,-3.3%
COc1ccc(NC(=O)[C@H](NC(=O)[C@@H]2Cc3ccccc3CN2)c2ccccc2)cc1,–,8.27%
CCOc1ccc(Br)cc1S(=O)(=O)Nc1cccc(S(=O)(=O)N(CC)CC)c1,–,2.37%
CC(C)NC(=O)CCCn1c(=S)[nH]c2cc3c(cc2c1=O)OCO3,–,-20.5%
CCOC(=O)c1sc(=S)n2c1[nH]c(=O)c1ccc(C(=O)OC)cc12,5.8 µM (active),–
CCOc1ccc(C2/C(=C(/O)c3ccc4c(c3)CC(C)O4)C(=O)C(=O)N2CCCn2ccnc2)cc1 (configuration not stated),–,-4%
Cc1ccc2c(c1)c1ncnc(N3CCc4ccccc4C3)c1n2C,20.6 µM (active),–

Compound,Potency,"activity change, negative = growth inhibition"
CC1(C)CC(=O)CC2(C1)NCC(c1ccccc1Cl)c1c2[nH]c2ccccc12 (configuration not stated),16.4 µM (active),–
O=S1(=O)CCC(NC(=S)SCc2ccccc2Br)C1 (configuration not stated),18.4 µM (active),–
CC1(C)CCc2nc(SCc3ccccc3)c(C#N)cc2C1,–,-1.89%
CCC(C)Sc1nc2c(cnn2-c2ccc(F)cc2)c(=O)[nH]1 (configuration not stated),–,-24.8%
CC(=O)c1c(C)n(-c2ccc(N(C)C)cc2)c2ccc(OCC(N)=O)cc12,23.1 µM (active),–
S=C(NCc1ccco1)NCc1ccccc1Cl,–,13.1%
COc1ccc(C2CC(c3cccs3)=NN2C(=O)CSc2nncs2)cc1OC (configuration not stated),–,-23.6%
CCOC(CNC(=O)C(=O)NCC(c1ccco1)N1CCN(c2ccc(OC)cc2)CC1)OCC (configuration not stated),–,11.3%
Cc1ccc2nc(NC(=O)c3nc(SCc4ccccc4F)ncc3Cl)sc2c1,–,11%
COc1ccc(NC(=O)NC(C)c2c(-n3cccc3)sc(C)c2C)cc1OC (configuration not stated),16.4 µM (active),–
Cc1cc(C(=O)OC(C)C(=O)NC2CCCCC2C)c(C)o1 (configuration not stated),–,-4.96%
COc1ccc2occ(C(=O)c3ccc(N=C(C)N(C)C)cc3)c2c1,23.1 µM (active),–
O=C(COc1ccc2c(C(F)(F)F)cc(=O)oc2c1)Nc1ccc2c(c1)OCCO2,–,-5.56%
O=C(CNC(=O)N1CC(=O)Nc2ccccc21)Nc1ccc(Br)cc1F,–,-0.716%
CC(C)(C)S(=O)(=O)c1ccccc1-c1noc(-c2ccccc2)c1C(N)=O,–,4.59%
CCCC(=O)N(CCc1ccccc1)Cc1nc2ccccc2c(=O)[nH]1,–,-19%
Cc1ccc(C(=O)N/N=C/c2cccc3ccccc23)cn1,–,-2.46%
Cc1ccc(C2(C)NC(=O)N(CC(=O)Nc3ccccc3C(=O)N3CCCCC3)C2=O)cc1 (configuration not stated),–,3.02%
Cc1ccc(Cl)cc1N1CCN(C(=O)c2cccn3c(=O)c4cc(Cl)ccc4nc23)CC1,–,-1.72%
OC1CSc2nc3ccccc3n2C1 (configuration not stated),–,4.08%
CSc1nnc(-c2ccc(C(F)(F)F)cn2)o1,–,-0.821%
N#CC1=C(N)N(c2ccc(F)cc2)C(=O)C1,–,-14.7%
Nc1ncnc2c1ncn2[C@@H]1O[C@H](CNS(=O)(=O)c2ccc(-c3ccno3)s2)[C@@H](O)[C@H]1O,–,-10.2%
O=C(CC1CCCCC1)NCc1ccc(F)cc1,–,-0.903%
